# Experimental data as given in the supplement of paper PMC3334620.
# Over roughly 33,000 sequences, “E-score (-0.5 to 0.5)” has its median near -0.021; the highest 2% begin near 0.32. The list comes from a sample in which the highest values are over-represented; it also holds similar and randomly drawn sequences.
# Molecular target: T1, Zap1 (UniProt P47043)
# T1 sequence: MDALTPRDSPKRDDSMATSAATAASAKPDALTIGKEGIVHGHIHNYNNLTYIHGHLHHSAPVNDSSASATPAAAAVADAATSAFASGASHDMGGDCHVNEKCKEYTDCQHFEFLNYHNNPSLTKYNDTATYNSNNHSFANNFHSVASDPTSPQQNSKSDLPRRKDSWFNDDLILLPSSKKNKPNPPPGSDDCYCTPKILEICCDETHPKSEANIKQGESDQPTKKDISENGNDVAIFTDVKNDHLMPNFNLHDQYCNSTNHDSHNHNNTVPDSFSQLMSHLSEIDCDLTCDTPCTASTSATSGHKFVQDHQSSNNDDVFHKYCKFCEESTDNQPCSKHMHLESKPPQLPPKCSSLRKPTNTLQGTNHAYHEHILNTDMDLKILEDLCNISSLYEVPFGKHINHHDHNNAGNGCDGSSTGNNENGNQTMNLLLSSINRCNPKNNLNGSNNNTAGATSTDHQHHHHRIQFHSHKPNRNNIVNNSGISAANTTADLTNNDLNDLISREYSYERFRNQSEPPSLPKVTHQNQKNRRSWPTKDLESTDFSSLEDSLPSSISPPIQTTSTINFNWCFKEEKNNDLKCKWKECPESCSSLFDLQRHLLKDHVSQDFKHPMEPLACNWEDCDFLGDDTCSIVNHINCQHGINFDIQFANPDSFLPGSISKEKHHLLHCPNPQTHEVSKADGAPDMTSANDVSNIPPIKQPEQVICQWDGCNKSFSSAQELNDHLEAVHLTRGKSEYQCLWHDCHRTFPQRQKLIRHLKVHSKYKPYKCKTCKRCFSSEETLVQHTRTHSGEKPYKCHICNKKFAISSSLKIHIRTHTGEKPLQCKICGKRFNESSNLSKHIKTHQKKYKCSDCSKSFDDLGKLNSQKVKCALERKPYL
# Experiment: PBM E-score (8-mer binding enrichment) (E-score (-0.5 to 0.5)); higher = stronger / more preferred TF binding
# Conditions: protein concentration: 200 nM; construct: GST-full length
# Summary of the method: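 Full-length yeast transcription factors or their DNA-binding domains, GST-tagged and expressed with PURExpress, were applied at about 100-200 nM to universal all-10-mer Agilent arrays. These arrays had been made double-stranded by primer extension on fresh or once-stripped slides. Detection used fluorescent anti-GST, normalisation used masliner, and E-scores for ungapped eight-base words pooled with reverse complements came from the Universal PBM Analysis Suite.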
row,Sequence,PBM E-score
1,CCTGTTGC,0.0211
2,ATTATACC,0.338
3,TACCCCTA,0.366
4,TCCATTCA,0.0213
5,GGTCATGA,0.346
6,CCGCGCGC,0.0679
7,ACCCTTAC,0.29
8,GGAGGTCA,0.136
9,AGGGTAGA,0.135
10,CACCCGCA,-0.0495
11,AAACCAGA,0.165
12,GGAGCGAC,-0.122
13,ACTCTTGA,-0.00751
14,AAGCTTTC,0.0356
15,AGGTACAA,0.15
16,GCGGTTGA,0.149
17,GCACCAAC,-0.00297
18,GCTATGAA,-0.0097
19,AACAACCA,0.319
20,AAGGGTCC,0.274
21,AAGGGTAT,0.421
22,CGGGGTCA,0.332
23,CGACCTCA,0.081
24,CGTGGTAA,0.0908

row,Sequence,PBM E-score
1,AGAGGTTG,0.218
2,AAGGTTGC,0.343
3,AACCTTAG,0.324
4,ATAGGGTG,0.214
5,CAACGCGC,0.0876
6,GCATAACC,0.414
7,CGCATACG,-0.12
8,ACATTCTC,-0.0126
9,AGGGTACC,0.461
10,CTGTTATC,0.0763
11,AGAACCTG,0.0538
12,ACTCGAGG,0.0452
13,ACGGTTGG,-0.0119
14,TACGAATA,0.197
15,GGCATGTA,-0.0887
16,CGAGAAAC,0.0891
17,AGACGCTA,-0.167
18,TAACCGGA,0.364
19,AAGCACAA,0.154
20,GCTTGACC,0.214
21,AGTGTGAA,-0.13
22,AAAAGGGA,-0.0112
23,AACCTCGT,0.322
24,CATTGGAG,-0.0511

row,Sequence,PBM E-score
1,ATACCCGC,0.314
2,CTGTTAAA,0.0123
3,AGAGAGAC,-0.00859
4,CCGGTTTC,0.0368
5,CTGATGGA,-0.254
6,AATTCGAG,-0.131
7,AAATAGCT,-0.141
8,ATACTCTC,-0.15
9,CCGTCCTC,-0.191
10,ATTAATAG,0.195
11,CAAGCTCA,-0.197
12,CTCACGAG,0.0376
13,ACCCCAAA,0.337
14,CGTGATGA,-0.0344
15,CGAGCGCC,-0.202
16,ACCTTTAG,0.348
17,AGCCTTGC,-0.257
18,GCTGGTGA,0.0777
19,AACCCTCT,0.27
20,CAAGGACA,-0.0888
21,TCTTCGAA,0.00843
22,ACCTATAA,0.188
23,ACCAGCGG,0.0819
24,CGCTATAG,-0.238

row,Sequence,PBM E-score
1,GGCACAGA,-0.267
2,CTAACCTA,0.327
3,ACAGGGTG,0.199
4,GAGGGCAA,-0.0412
5,GGTTGCGA,0.335
6,AAGGTTAG,0.35
7,AGCTCTTG,-0.246
8,CGAGCGAA,-0.162
9,ACAAGCCG,-0.223
10,AATAGGGT,0.374
11,GAAGGTGC,0.0253
12,GCAGGGAA,-0.0199
13,TATTAATA,0.0379
14,GCCAGCAC,-0.171
15,TAAGGGGA,0.00031
16,ATCATCGC,-0.0946
17,GAGATCCA,-0.0613
18,AACTACCT,0.286
19,TTAATGAA,0.187
20,ATCTTAAC,0.142
21,AACCTTGG,0.274
22,AGTAACCG,0.355
